Assay outcomes (PubChem BioAssay)
The list is not random: actives were taken first. Their share in the collection is about 2.8%.
proKLK7 act: proKLK7 zymogen activators, primary screen, biochemical, fluorescence intensity. purified proKLK7, EDANS-DABCYL substrate fluorescence; 100% is mature enzyme control, 0% vehicle. activation, % at 7 µM. actives 0.9% (n = 370,000). AID 652039, 2013;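 active = activation above the mean of all tested compounds plus 3 SD, computed per campaign excluding outliers beyond control limits, cut at about 13% in these data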
Target sequence (P49862 whole entry, looked up): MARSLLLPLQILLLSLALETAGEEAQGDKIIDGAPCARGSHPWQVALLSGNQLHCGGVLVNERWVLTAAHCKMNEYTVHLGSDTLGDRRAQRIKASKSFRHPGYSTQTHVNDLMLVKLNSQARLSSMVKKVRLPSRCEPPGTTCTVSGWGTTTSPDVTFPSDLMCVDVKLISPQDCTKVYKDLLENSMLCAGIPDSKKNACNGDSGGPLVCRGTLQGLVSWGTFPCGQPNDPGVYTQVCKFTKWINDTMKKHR
SMARCA2 act: SMARCA2 (BRM) function activators, primary screen, cell-based, luminescence, high throughput | MG213 cells, MMTV-luciferase reporter, dexamethasone, overnight | activation, % at 9.1 µM | actives 1% (n = 370,000) | AID 652017, 2013; in the data active = activation above about 7.8%;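 also: 0% = vehicle wells and 100% = reference activator wells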
MsrA act: bovine MsrA enzyme activators, primary screen, biochemical, absorbance, HTS. activation, % at 10.6 µM. purified bovine MsrA, absorbance read-out. actives 0.3% (n = 360,000); in the data active = activation above about 7.5%;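 also: 0% = vehicle and 100% = reference activator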
MsrA inhibitor: bovine MsrA enzyme inhibitors, primary screen, biochemical, absorbance, HTS. Methionine sulfoxide reductase A (Bos taurus). actives 0.75% (n = 360,000). inhibition, % at 15.5 µM. purified bovine MsrA, absorbance read-out; in the data active = inhibition above about 4.5%;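 also: 0% = vehicle wells with enzyme and 100% = reference inhibitor wells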
SMARCA2 conf: SMARCA2 (BRM) function activators, confirmation, cell-based, luminescence, triplicate. AID 652260, 2013. shares compounds with SMARCA2 act. actives 30% (n = 3,500). MG213 cells, MMTV-luciferase with dexamethasone, overnight; MG213 cells expressing E1A, Rb sequestered; DMSO wells 0%, reference activator 100%. activation, % at 9.1 µM;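 active = activation above its plate's cutoff, the mean activation of tested wells plus 3 SD, cut at about 7.9% in these data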
VP16 Luc act: GAL4-VP16 luciferase reporter activation, counter-screen for SMARCA2 (BRM) activator project, cell-based, pG5luc, luminescence, high throughput | shares compounds with SMARCA2 act | HEK293 GAL4-VP16 pG5luc reporter; scaled: DMSO wells 0%, SAHA wells 100% | activation, % at 9.1 µM | actives 41% (n = 3,500) | AID 686939, 2013;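 active = activation above the solvent-only control well mean plus 3 SD, averaged across control plates, cut at about 5.2% in these data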
Starred values were filed as active, the others as inactive; . = no result given.

SMILES | proKLK7 act | SMARCA2 act | MsrA act | MsrA inhibitor | SMARCA2 conf | VP16 Luc act
O=C(O)CC/C(=N/NC(=O)c1cccs1)c1ccccc1 | -0.4 | 9.2* | -8.5 | 1.3 | 4.5 | 2.4
Clc1cccc(/C=N/Nc2ncnc3ccccc23)c1 | 0.8 | 10.0* | 0.6 | 2.0 | 14.2* | 14.6*
Cc1c[nH]c2cccc(-c3cccc4ccccc34)c12 | 0.0 | -1.6 | . | . | . | .
COc1ccc(C(=O)/C=C/c2cccs2)c(OC(=O)N2CCOCC2)c1 | 0.6 | 0.7 | -5.7 | 4.2 | . | .
COc1ccc(OC)c(/C=C/C(=O)NC2=NCCS2)c1 | 0.6 | 0.0 | -2.7 | 0.2 | . | .
C/C(=N\NC(=S)NC(C)C)c1ccccc1OC(F)F | -0.5 | -3.1 | -3.2 | -1.1 | . | .
COc1ccc(COc2cc(-c3cccc(OC)c3)nc3ccc(NC(=O)c4ccc(C)cc4)cc23)cc1 | -7.7 | 0.7 | -1.3 | 1.9 | . | .
COc1cccc(-c2cnc3c(NC(C)=O)cc(-c4cccc(C(=O)NCCN(C)C)c4)cn23)c1 | -0.5 | 10.9* | -2.7 | 0.5 | 22.1* | -0.4
CC(C)CNC(=O)c1c(N)n(/N=C/c2ccccn2)c2nc3ccccc3nc12 | 0.1 | 8.5* | 1.1 | -0.2 | -6.7 | 2.7
O=C(Nc1cnc2ccccn2c1=O)c1ccc(Cl)cc1Cl | 0.5 | 9.0* | 1.9 | 1.5 | 6.1 | 3.4
O=C1NC(=Nc2cccnc2)S/C1=C/c1ccc(F)cc1 | 1.3 | 8.4* | 4.4 | -0.1 | 5.1 | 0.6
Cc1cccc(NNC(=S)Nc2ccccc2)c1 | -0.6 | -0.1 | -5.5 | 2.9 | . | .
CCc1ccc(-c2cnc3ccccc3n2)cc1NC(=O)CNC(=O)c1ccccc1 | 1.2 | 8.1* | 0.6 | 0.0 | 7.3 | 17.6*
CC(=O)C1CCC2C3CC=C4CC(SC(=N)N)CCC4(C)C3CCC12C (stereo not given) | 0.0 | 10.3* | -3.1 | -1.2 | -6.1 | 1.3
COc1cc(C(=O)O)ccc1O | -0.3 | 1.3 | -2.2 | -0.4 | . | .
CC(CC(=O)Nc1ccc2c(c1)c(=O)n(C)n2Cc1ccc(F)cc1)c1ccccc1 (stereo not given) | 3.2 | -5.2 | -0.5 | 1.2 | . | .
CSc1nnc(NC(=O)c2ccc3c(c2)OCO3)s1 | -0.2 | 5.6 | -4.5 | -0.5 | . | .
Oc1cccc2ccc(/C=C/c3c(F)cccc3Cl)nc12 | 3.0 | 11.0* | -2.8 | 0.9 | -12.2 | 16.2*
CCOC(=O)c1cnc(SCC(=O)c2ccccc2)nc1N | 0.0 | 14.1* | 1.2 | 0.0 | 13.5* | 9.0*
COc1ccc(N=Nc2[nH]c3ccc(C)cc3c2O)cc1 | 0.1 | 0.4 | -6.3 | 0.3 | . | .
COc1ccc(C(=O)C=Cc2cccs2)c(O)c1 | -0.3 | 8.2* | -4.8 | 1.6 | 5.4 | 5.7*
COc1ccc(C(=O)N/N=C(/C)c2cccc(NC(=O)C(F)(F)F)c2)cc1 | 0.9 | 14.0* | -2.6 | 0.5 | 7.6 | 7.0*
C(=C\c1nc(N2CCCC2)c2ccccc2n1)/c1ccccc1 | -0.6 | 9.0* | -0.4 | -0.1 | 14.9* | 1.7
CCCCCCCCN1C(=O)[C@@H](CC(=O)NCCc2ccccc2OC)C[C@@]2(C(=O)OC)C1=C[C@H](COCc1ccccc1)O[C@@H]2C | 0.4 | -4.6 | . | . | . | .
COC(=O)C1(C(=O)OC)c2ccccc2N(S(=O)(=O)c2ccc(C)cc2)C1CC(=O)c1ccccc1 (stereo not given) | 1.0 | -2.5 | . | 0.3 | . | .
SMILES | proKLK7 act | SMARCA2 act | MsrA act | MsrA inhibitor | SMARCA2 conf | VP16 Luc act
COc1ccc(Br)c(Cn2c(C)c(C(=O)NCc3ccccc3C(F)(F)F)sc2=O)c1 | -0.1 | -1.8 | -1.0 | 0.2 | . | .
Cn1cc(-c2nc3ccccc3[nH]2)c2ccccc21 | -0.1 | 9.0* | -5.1 | 2.3 | 15.2* | 4.2
Cc1ccc(F)c(S(=O)(=O)NC(=O)C2(C)CCN2C(=O)c2sccc2C)c1 (stereo not given) | -0.2 | -2.4 | -2.2 | -0.7 | . | .
Cn1c(N)c(C(=O)CCc2ccccc2)c(=O)n(C)c1=O | -0.2 | 8.1* | . | -0.1 | 17.4* | 5.8*
Cc1ccc2c(c1)C1CS(=O)(=O)N(CCc3ccccc3)CN1C2 (stereo not given) | 0.1 | -7.2 | . | . | . | .
COc1ccc2nc(-c3ccccc3)[nH]c2c1 | 3.3 | 5.3 | -6.1 | 2.0 | . | .
N#Cc1c(/N=C/N2CCOCC2)sc2c1CCCCC2 | -0.2 | 17.7* | -2.9 | 2.9 | 6.5 | 11.7*
COc1ccc(Cn2c(C)c(CC(=O)Nc3ccc(Oc4cccnc4)c(C)c3)c3ccccc32)cc1 | 0.0 | -1.8 | . | 0.5 | . | .
O=C(/C=C/c1ccc(O)cc1)c1ccc(O)cc1O | 3.9 | 8.1* | -5.6 | 2.7 | 10.5* | 1.4
COc1ccc(Cc2c(-c3ccco3)nc3ccc(Cl)cn23)c(C)c1 | -1.0 | 3.0 | -14.0 | 0.3 | . | .
O=C(Nc1ccc(F)cc1)OCc1cn(Cc2ccccc2F)nn1 | -0.2 | -2.1 | . | . | . | .
CC(=O)Oc1ccc(C2=Cc3ccc(OC(C)=O)cc3OC2C)cc1 (stereo not given) | 3.5 | 8.2* | -1.6 | 1.1 | 8.0* | 6.5*
CC(=O)Nc1cccc(-c2cc(NC=O)c3ncc(-c4cccc(C(C)=O)c4)n3c2)c1 | -4.2 | 11.0* | -2.8 | 0.2 | 3.3 | 6.5*
Nc1cc(OCc2ccccc2)ccc1OCc1ccccc1 | -0.1 | 9.4* | -3.5 | 0.1 | 2.7 | 7.8*
COc1ccc(NC(=O)c2cnc3sccn3c2=O)cc1 | 0.0 | 8.3* | -9.5 | 2.8 | 7.8 | 5.2*
COC(=O)C1=C(C)N(Cc2ccccc2C(F)(F)F)C(=NCc2ccccc2C(F)(F)F)NC1c1cccc(F)c1 (stereo not given) | 0.1 | -4.9 | . | -1.4 | . | .
C(=N\Nc1ncnc2ccccc12)/c1ccccc1 | 0.8 | 9.2* | -3.2 | 2.8 | 10.8* | 9.1*
O=C(NC1=NCCS1)c1ccccc1OCc1ccc(F)cc1 | -0.3 | 10.4* | -9.9 | 0.6 | -0.8 | 2.2
CCCS(=O)(=O)NC(=O)C1(C)CCN(C(=O)c2cc(F)ccc2C)C1 (stereo not given) | -0.3 | 3.6 | 2.3 | -0.6 | . | .
C/C(=N\NC(=O)c1sccc1C)c1ccncc1 | -0.1 | 9.2* | -4.1 | 0.5 | 9.4* | 10.5*
Oc1cccc2ccc(/C=C/c3ccccc3Cl)nc12 | 10.0 | 12.0* | -3.6 | 0.1 | -5.3 | 11.5*
CSc1ccccc1C(=O)OCC(=O)Nc1c(C)n(C)n(-c2ccccc2)c1=O | -0.3 | -3.4 | -0.7 | 0.7 | . | .
CCOC(=O)c1sc(NC(=O)CCN2CCN(C)CC2)c(C(=O)OCC)c1C | 0.8 | 8.4* | -5.6 | 0.1 | 1.8 | -0.2
COCCN1CCN(c2c(C)c(C)nc3cc(-c4cccc(OC)c4)nn23)CC1 | -0.6 | 11.0* | -6.7 | 0.2 | 9.7* | 4.6
COc1cccc(NC(=O)C2CCCN2C(=O)Nc2cccc3c2OCO3)c1 (stereo not given) | 0.0 | -0.9 | . | . | . | .
